Reference: PubChem BioAssay

Test: budding yeast growth modifiers under rapamycin – strain BY4716, OD600, 96 h, primary screen (AID 1091); also: test concentration not given here
Settings: S. cerevisiae BY4716 + rapamycin, higher = more signal, called active from +8 up or from −8 down

z-score, inactive:
CC[C@@H]1C=C(C(=O)O)[C@H](c2ccc(C)cc2)N1S(=O)(=O)c1ccc(C)cc1 -0.564
COCC(=C=CC[C@@H](O)c1ccc(OCCO)cc1)C[C@@H](O)c1ccccn1 -0.0669
C=CCN1Cc2ccccc2[C@@H]2OC(c3ccc(OCCCO)cc3)=N[C@]2(CCS(=O)(=O)c2ccccc2)C1=O 3.51
COc1cc(OC)c(C(O)C2C=CC3C(=O)NC(=O)C3N2Nc2ccccn2)cc1Br (stereo unspecified) 0.204
COC(=O)[C@H](Cc1ccccc1)N[C@H](/C=C/C1CC1)[C@@H](O)Cc1ccccc1 -0.751
O=C1C2C=CC(C(O)c3ccc4c(c3)OCO4)N(Nc3ccc([N+](=O)[O-])cc3)C2C(=O)N1c1ccccc1 (stereo unspecified) 1.36
CC(C)CNC(=O)[C@@]1(Cc2ccccc2I)c2ccccc2C(=O)N(Cc2ccccc2C(F)(F)F)[C@H]1c1ccc(CO)cc1 -0.403
COc1cc2c(cc1O)C(c1cccs1)N(Cc1cccc(OC(F)(F)F)c1)CC2 (stereo unspecified) -2.63
C=C(/C(=C/C[C@H](OC(=O)c1ccncc1)c1ccc(OCCO)cc1)c1cc(C(=O)OC)ccc1OC)C(C)C -0.359
CC1CC/C=C\[C@H]2OC34C=CCN(Cc5ccccc5)C(=O)[C@H]3N(C(C)CO)C(=O)[C@@H]4C2C(=O)O1 (stereo partly specified) -0.577
CCOC(=O)C[C@H]1[C@H](OC(=O)c2ccc(-c3ccccc3)cc2)[C@@H](NC(=O)c2ccccc2)c2cc(OCCCO)ccc2N1C(=O)Cc1ccc(OC)cc1 1.45
COc1ccc(NN2C(C(O)c3ccc(N(C)C)cc3)C=CC3C(=O)N(C4CCCCC4)C(=O)C32)cc1 (stereo unspecified) 0.687
NC(=O)[C@@H]1[C@H]2C(=O)O[C@H](c3ccccc3)[C@H](c3ccccc3)N2[C@H](c2ccc(O)cc2)[C@@]12C(=O)Nc1ccc(C#CC3=CCCCC3)cc12 2.74
C=CCC(OC(C)=O)[C@@H]1[C@@H](N(Cc2ccc(-c3cccc(C(F)(F)F)c3)o2)C(=O)c2cccc3ccccc23)c2cc(OCCCO)ccc2N1C(=O)Cc1ccc2ccccc2c1 (stereo partly specified) 0.133
O=C1O[C@@H](c2ccccc2)[C@@H](c2ccccc2)N2[C@@H](c3ccccc3OCCO)[C@]3(C(=O)Nc4ccccc43)[C@@H](C(=O)O)[C@H]12 -1.17
O=C1OCCC/C=C\[C@H]2OC34C=CCN(c5ccc6ccccc6c5)C(=O)[C@H]3N(CCCCCO)C(=O)[C@@H]4C12 (stereo partly specified) -0.419
Cc1ccc(S[C@]2(C(=O)NCC(C)C)CC(=O)N(Cc3cc(C(F)(F)F)cc(C(F)(F)F)c3)[C@@H]2c2ccc(CO)cc2)cc1 -0.429
COc1ccc([C@H]2C[C@H]3C(I)=C[C@@H]2C(=O)[C@]32CO2)cc1 -1.79
C=CCNC(=O)[C@@H]1[C@H]2C(=O)O[C@H](c3ccccc3)[C@H](c3ccccc3)N2[C@H](c2ccc(OCCO)cc2)[C@@]12C(=O)N(C(=O)OCCOC)c1ccc(C#CCC(C(=O)OC)C(=O)OC)cc12 5.79
COc1ccc([Si](C)(C)[C@H]2[C@H](CCO)O[C@@]3(C(=O)N(Cc4ccccc4)c4ccc(N5CCCCC5=O)cc43)[C@@H]2C)cc1 1.97
C[N+](C)(C)CCCC[C@@H]1NC(=O)[C@@H]2C[C@H](C(=O)NCCCCCN)[C@H](c3ccc(O)cc3)N2C1=O -0.978
O=C1C2C=CC(C(O)c3ccc(-c4ccccc4)s3)N(Nc3ccccc3)C2C(=O)N1c1ccccc1 (stereo unspecified) 0.355
COc1ccc(C(=O)Nc2cccc(CN3C(=O)[C@]4(O[C@H](CCn5cc(CCO)nn5)[C@@H]([Si](C)(C)c5ccc(OC)cc5)[C@@H]4C)c4ccccc43)c2)cc1 1.15
COC(=O)[C@@]1(Cc2ccccc2)[C@H]2c3cc(C(=O)N4CCCC4)n(Cc4ccc(O)c(OC)c4)c3C[C@H]2CN1C(=O)c1ccccc1 2.06
O=C(NCCN1CCOCC1)[C@@H]1c2ccccc2C(=O)N(Cc2cc(C(F)(F)F)cc(C(F)(F)F)c2)[C@H]1c1ccc(CO)cc1 0.0371
O=C1C2C=CC(C(O)c3cc(C(F)(F)F)cc(C(F)(F)F)c3)N(Nc3ccccc3)C2C(=O)N1c1ccccc1 (stereo unspecified) 3.15
